Screens (PubChem BioAssay)
Only some compounds are listed: those with a hit (about 28% of all), similar ones and a draw of the others.
CYP2C19 activ – activators of human cytochrome P450 2C19; P33261; AID 1025; activation factor at 5 µM; recombinant CYP2C19, luciferin-H EGE luminescence; hits give high values; 0 = fully inhibited enzyme, 1 = untreated enzyme; 96,000 tested, under 10 active;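 active = activation factor of at least 2 at 5 µM in the primary screen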;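 also: 0 = wells with 2.5 mM tranylcypromine and 1 = vehicle-only wells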
CYP2C19 inhib – human CYP2C19 inhibition; CYP2C19 Supersomes, luciferin-H EGE luminescence, 30 min; 96,000 compounds, 21% hits; P33261; inhibition, % at 5 µM;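 active = CYP2C19 inhibition above a set limit at 5 µM in the primary screen, cut at about 50% in these data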;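 also: plate controls were negative control wells for no effect and 2.5 mM tranylcypromine positive control for full effect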
D1 mod – D1 dopamine receptor (human) allosteric modulation | AID 641 | B-score at 10 µM | 58,000 compounds, 5.9% hits | P21728 | HEK293 D1, CRE-luciferase, dopamine EC30 potentiation; actives deviate in either direction;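 active = luminescence count or its row- and column-corrected plate score outside the 99.7% band of the plate's sample wells, on either side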
Target sequence (P21728 whole entry, looked up): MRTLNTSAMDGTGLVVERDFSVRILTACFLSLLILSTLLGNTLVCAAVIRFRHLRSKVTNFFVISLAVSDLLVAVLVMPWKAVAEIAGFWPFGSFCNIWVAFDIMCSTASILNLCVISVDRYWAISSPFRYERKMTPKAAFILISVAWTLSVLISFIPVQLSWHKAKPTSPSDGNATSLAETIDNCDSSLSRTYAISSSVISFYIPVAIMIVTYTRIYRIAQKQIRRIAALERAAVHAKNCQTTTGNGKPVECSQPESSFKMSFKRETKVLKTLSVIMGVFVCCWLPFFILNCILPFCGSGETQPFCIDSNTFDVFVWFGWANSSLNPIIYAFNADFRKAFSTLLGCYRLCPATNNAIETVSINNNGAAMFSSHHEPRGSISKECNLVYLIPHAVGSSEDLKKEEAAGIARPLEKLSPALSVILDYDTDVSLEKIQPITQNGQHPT
DAT uptake mod – human DAT dopamine uptake with cocaine, either direction; LLC-PK1 hDAT cells, [14C]-dopamine uptake with cocaine IC80; actives deviate in either direction; B-score at 10 µM; 110,000 compounds, 1.3% hits;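 active = Z score or B-score, a plate-position-corrected score, falls beyond the plate's 99.7% confidence bounds, in either direction; inactive = both scores lie inside the 99.7% bounds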;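 also: scored against the spread of the other compound wells on the same plate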
CYP2C9 inhib – blocks human cytochrome P450 2C9 | inhibition, % at 5 µM | P11712 | CYP2C9 Supersomes, luciferin-H conversion, luminescence | 96,000 compounds, 20% hits;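 active = blocking of liver enzyme CYP2C9 beyond about 50% at 5 µM, limit read from the data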
CYP2C9 activ – activators of human CYP2C9. P11712. recombinant CYP2C9, luciferin-H conversion, luminescence; hits give high values; factor 1 = untreated enzyme, 0 = blocked. activation factor at 5 µM. 96,000 compounds, 1.4% hits. AID 1024;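 active = activation factor of 2 or more for CYP2C9 at a 5 µM dose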;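 also: 0 = sulfaphenazole-blocked wells and 1 = vehicle-only wells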
Numbers without * were called inactive; . = no result given.

SMILES | CYP2C19 activ | CYP2C19 inhib | D1 mod | DAT uptake mod | CYP2C9 inhib | CYP2C9 activ
CCn1c(SCC(=O)Nc2ccc3c(c2)OCO3)nnc1-c1ccccc1O | 0.2 | 76* | -1.5 | 1 | 79* | 0.2
OC(COCC1CC=CCC1)Cn1cnc2ccccc21 (stereo unspecified) | 0.3 | 72* | . | 0.34 | 39 | 0.6
Nc1nc(SCc2c(F)cccc2Cl)[nH]c(=O)c1-c1ccccc1 | 1 | -1 | . | -0.13 | -1 | 1
CCOc1ncccc1C(=O)OCC(=O)c1ccc(Cl)s1 | 0.5 | 55* | . | 0.8 | 10 | 0.9
COc1cccc2cc(C(=O)N3CCc4ccccc4C3)c(=O)oc12 | 0.7 | 27 | 1.4 | -0.17 | -97 | 2*
Cc1ccc(S(=O)(=O)NC(C)CCc2ccccc2)cc1 (stereo unspecified) | 0.9 | 10 | . | 2 | 40 | 0.6
Cc1cccc(NC(=S)N(CCN(C)C)C(C)c2ccccn2)c1 (stereo unspecified) | 0.9 | 12 | . | 0.19 | 2 | 1
CCN(CC)CC(O)COc1ccc2c(c1)c(C(C)=O)c(C)n2-c1ccccc1 (stereo unspecified) | . | . | . | -0.64 | . | .
Brc1ccc(-c2nc(-c3ccncc3)no2)o1 | 0.1 | 91* | 0.78 | -0.22 | 48 | 0.5
Cc1ccc(C(=O)NNC(=S)Nc2cccc3ccccc23)s1 | 0.6 | 38 | . | 0.56 | 65* | 0.3
CCOC(=O)Cn1c(=NC(=O)CSC(C)=O)sc2ccccc21 | 0.6 | 40 | . | -0.96 | 81* | 0.2
CCc1nnc(SCC(=O)N2CCCc3ccccc32)nc1CC | 0.2 | 78* | -0.51 | 1.3 | 56* | 0.4
COc1ccc(S(=O)(=O)N(C)CC(=O)NC2CCCCC2)cc1OC | 0.7 | 29 | 0.64 | 0.2 | -61 | 1.6
CCOC(=O)C1CCN(Cc2cccc(OC)c2)CC1 | 0.2 | 77* | . | 1 | 3 | 1
N#CCSc1nnc(-c2ccccc2O)n1Cc1ccccc1 | 0.5 | 51* | . | 1.3 | 13 | 0.9
COc1ccc(-c2cn[nH]c2N)c(OC)c1 | 1.1 | -14 | -1.4 | -0.28 | -21 | 1.2
Cn1c(=O)[nH]c(=O)c2c1nc(Br)n2CCCO | 1 | -2 | -0.15 | -0.51 | 46 | 0.5
CCOC(=O)CSc1nnc2n(Cc3ccccc3)c(=O)c3c4c(sc3n12)CCC4 | 0.8 | 17 | . | -1.5* | 37 | 0.6
CC1CC1C(=O)OCC(=O)NCc1ccc(Cl)cc1 (stereo unspecified) | 0 | 97* | . | 0.037 | 53* | 0.5
Cn1nc(-c2ccccc2)c(C#N)c1Sc1cccc(Cl)c1 | 0.7 | 31 | . | -0.047 | 28 | 0.7
COc1ccc(OC)c(N(CC(=O)NC2CC2)S(=O)(=O)c2ccc(C)cc2)c1 | 0.2 | 84* | 0.14 | 0.66 | 80* | 0.2
COc1ccc(C(=O)N2CCCN(C)CC2)cc1S(=O)(=O)N1CCCc2ccccc21 | 0.8 | 18 | -0.051 | -0.077 | 50* | 0.5
COc1ccc(N=c2ssnc2Cl)cc1 | . | . | . | -0.11 | . | .
COc1ccc(N(CC(=O)Nc2ccc(C)c(C)c2)S(=O)(=O)c2c(C)n[nH]c2C)cc1 | 0.2 | 82* | . | . | 72* | 0.3
O=C1C=C(NCC2CCCO2)CC(c2ccccc2)C1 (stereo unspecified) | 0.3 | 73* | 0.21 | 0.27 | -3 | 1
SMILES | CYP2C19 activ | CYP2C19 inhib | D1 mod | DAT uptake mod | CYP2C9 inhib | CYP2C9 activ
COc1ccccc1N1CCN(S(=O)(=O)c2ccc3c4c(cccc24)C(=O)N3)CC1 | 0.7 | 31 | . | 0.097 | 16 | 0.8
COc1ccccc1-c1nnc2sc(COc3ccc(F)cc3)nn12 | 0.6 | 42 | -1 | . | 20 | 0.8
O=C(c1ccc(F)cc1)N1CCN(C2CC3CCC2C3)CC1 (stereo unspecified) | 0.2 | 76* | -0.068 | 0.25 | -2 | 1
Cc1cnc(C(=O)Nc2cccc3ncccc23)cn1 | 0.9 | 10 | 0.0031 | 0.75 | 2 | 1
COc1ccc(S(=O)(=O)N(Cc2nc3ccccc3c(=O)[nH]2)C2CCCC2)cc1 | 0.2 | 85* | -1.2 | 1.3 | 94* | 0.1
COC(=O)c1cc(OC)c(OC)cc1NC(=O)CCC1CCCC1 | 0.9 | 11 | -1 | 1.3 | -4 | 1
O=C(C1CCCN(c2ncccn2)C1)N1CCc2ccccc21 (stereo unspecified) | 0.2 | 84* | 1.4 | 0.64 | 72* | 0.3
O=C(c1cn(-c2ccccc2)nc1-c1ccc(F)cc1)N1CCOCC1 | 0.8 | 16 | 0.55 | -0.19 | 32 | 0.7
O=C(NCCCCc1ccccc1)C1CC(c2ccccc2[N+](=O)[O-])=NO1 (stereo unspecified) | 0.5 | 51* | . | 1.3 | 37 | 0.6
CC(/C=N\Nc1nnc2c(n1)[nH]c1c(C)cccc12)=C\c1ccco1 | 1.1 | -6 | . | 0.032 | -3 | 1
Cc1ccc2nc(-c3ccccn3)cc(C(=O)NC3CCN(C)CC3)c2c1 | 1 | -3 | -0.87 | 0.092 | 11 | 0.9
Cc1ccc2cc(C#N)c(N3CCCN(S(=O)(=O)c4ccc(F)cc4)CC3)nc2c1 | . | . | . | 0.008 | . | .
COc1ccccc1NC(=O)C1(C)Cc2ccccc2C(=O)O1 (stereo unspecified) | 0.6 | 40 | 0.066 | 1.8e-05 | -134 | 2.3*
N#Cc1c(NC(=O)CN2CCN(C(=O)c3ccco3)CC2)sc2c1CCCCC2 | 0.7 | 26 | 0.15 | -0.41 | 22 | 0.8
O=C(NCc1ccc2c(c1)OCO2)c1ccc(C2SCC(=O)N2Cc2ccco2)cc1 (stereo unspecified) | 0.3 | 67* | -0.63 | 0.092 | 98* | 0
CCOC(=O)C1CCCN(Cc2ccccc2Cl)C1 (stereo unspecified) | 0.2 | 80* | . | 0.23 | 24 | 0.8
CC1Cc2ccccc2N1Cc1nc2cc(C(F)(F)F)ccc2c(=O)[nH]1 (stereo unspecified) | 0.6 | 43 | . | 0.017 | 51* | 0.5
Cc1ccccc1C(=O)NNc1ccc([N+](=O)[O-])cc1 | 0.9 | 15 | . | 0.67 | 0 | 1
CCOC(=O)CC(=O)CSc1nc2c(C)c(C)ccc2cc1C | 0.4 | 61* | . | -0.21 | 54* | 0.5
COCCNC(=O)c1ccccc1NC(=O)CN(c1ccc2c(c1)OCO2)S(C)(=O)=O | 0.1 | 86* | 0.58 | -1.7 | 92* | 0.1
O=C(CSc1nnc(-c2ccc(O)cc2)o1)N1CCOCC1 | 1 | -5 | -0.62 | -1.3 | -148 | 2.5*
CCCCC(c1nnnn1CCOC)N1CCN(C(=O)c2ccco2)CC1 (stereo unspecified) | 0.2 | 80* | -0.64 | -0.3 | 55* | 0.4
CCOCCn1c(CN2CCC(Cc3ccccc3)CC2)nc2c1c(=O)n(C)c(=O)n2C | 0.8 | 22 | 0.42 | . | 24 | 0.8
COC(=O)C1=C(C(=O)OC)[C@@H]2N(Cc3ccccc3)c3ccccc3[C@@]23C[C@@H](C(=O)OC)N(C(=O)COCc2ccccc2)C3=N1 | . | . | . | 0.34 | . | .
Cc1nn(C)c(C)c1S(=O)(=O)N1CCCC(C(=O)NCC2COc3ccccc3O2)C1 (stereo unspecified) | 1 | 4 | -0.047 | 0.67 | -35 | 1.3
Cc1ccc(C2N(c3ccc(F)cc3)C(=O)C3CCCN32)cc1 (stereo unspecified) | 0.5 | 50* | 1.4 | 0.42 | 32 | 0.7
C=CCOC(=O)C(C#N)c1nc2ccccc2nc1N1CCN(Cc2ccccc2)CC1 (stereo unspecified) | 0.4 | 57* | -1 | 0.082 | 64* | 0.4
CCCCCC(=O)N1CC2(CC(c3cccc(NC(=O)COc4ccc(Cl)cc4)c3)=NO2)C[C@@H]1C(N)=O (stereo partly specified) | . | . | . | 3.1* | . | .
Cc1c(O)c(=O)c2ccccc2n1C | . | . | . | -0.42 | . | .
